“And” between values parts separate entries of the source, which are not always exact repeats. Identical values can stand only once. Results filed as inconclusive are left out. A call without a number means that no potency is given here. Some compounds were tested as several samples or in several runs, with calls that do not always agree. The source made the active and inactive calls. Unless noted, calls follow the shape of the dose curve; as a rule, active = well fitted curve in the direction sought with a large enough effect in the repeat runs; inconclusive = weak or mixed curves; inactive = no such curve, though single readings can be large; an effect the other way counts as inactive or inconclusive.
Test: qHTS assay to identify small molecule HDAC inhibitors - cell viability counter screen (AID 1259365); also: nearly all actives have a fitted effect of over 50% in size
Settings: HCT-116 viability, CellTiter-Glo ATP luminescence, 2 h; series mostly up to 92.4 µM; activity change, negative = cytotoxicity: at the top concentration
Procedure, shortened: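 HCT-116 wild-type, overnight attachment; 2hr drug exposure, 37C; CellTiter-Glo luminescent ATP readout after 30min RT.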
With `O=C1NC(=O)c2ccccc21` the outcome was “inactive”.
In the case of `O=C(C1CCCCC1)N1CC(=O)N2CCc3ccccc3C2C1` (stereo unspecified), the outcome is reported as “inactive”.
For `Cc1ccc(S(=O)(=O)NC(=O)NN2CCCCCC2)cc1`, the outcome was “inactive”.
For `O=C(O)c1cccc([N+](=O)[O-])c1`, the outcome was “inactive”.
With `CC(=O)NS(=O)(=O)c1ccc(N)cc1` the outcome was “inactive”.
With `O=C(O)c1cccnc1` the outcome was “inactive”.
With `CC(O)CO` (stereo unspecified) the outcome was “inactive”.
In the case of `CCCC(O)C(CC)CO` (stereo unspecified), the outcome is reported as “inactive”.
For `O=C(O)/C=C\C(=O)O`, the outcome was “inactive”.
In the case of `CC(=O)Nc1nnc(S(N)(=O)=O)s1`, the outcome is reported as “inactive”.

Test: qHTS assay to identify small molecule agonists of the sonic hedgehog signaling (Shh) pathway - cell viability counter screen (AID 1259366); also: nearly all actives have a fitted effect of over 50% in size; also: potency is read from the fitted curve at half-maximal effect
Settings: NIH/3T3 Gli1-Luc viability, CellTiter-Fluor, 24 h; series mostly up to 92.4 µM; viability change, negative = cytotoxic: at the top concentration
Procedure, shortened: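 Compounds in DMSO were pin-transferred onto 3T3 Gli1-Luc cells that had settled 4hr; plates then stood 24hr at 37C and 5% CO2. One hour before the end, CellTiter-Fluor was added and fluorescence recorded.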
With `O=C(O)CCC(=O)O` the Potency was “inactive”.
In the case of `Oc1ccc(/C=C/c2cc(O)cc(O)c2)cc1`, the Potency is reported as 21.9 µM (active) and 24.3 µM (active).
For `Cc1ccc(C)c(OCCCC(C)(C)C(=O)O)c1`, the Potency was “inactive”.
In the case of `O=C(O)c1[nH]n(-c2ccc(S(=O)(=O)O)cc2)c(=O)c1N=Nc1ccc(S(=O)(=O)O)cc1`, the Potency is reported as 27.4 µM (active) and 25.5 µM (active).
With `CC(O)CN(CCN(CC(C)O)CC(C)O)CC(C)O` (stereo unspecified) the Potency was “inactive”.
With `CCCCCCCCCCCCCCCC(=O)O` the Potency was “inactive”.
For `O=C(O)C(=O)O`, the Potency was “inactive”.
In the case of `NC(=O)c1cnccn1`, the Potency is reported as “inactive”.
For `Cc1ccccc1C(OCCN(C)C)c1ccccc1` (stereo unspecified), the Potency was “inactive”.
In the case of `c1ccc2[nH]ccc2c1`, the Potency is reported as “inactive”.
In the case of `CC(C)(Oc1ccc(C2CC2(Cl)Cl)cc1)C(=O)O` (stereo unspecified), the Potency is reported as “inactive”.
For `CCCC(CCC)C(=O)O`, the Potency was “inactive”.
For `O=C(O)CS`, the Potency was “inactive and 30.9 µM (active)”.
In the case of `COc1c2occc2cc2ccc(=O)oc12`, the Potency is reported as “inactive”.
For `O=c1ccc2ccccc2o1`, the Potency was “inactive”.
For `CCC1(c2ccccc2)C(=O)NCNC1=O`, the Potency was “inactive”.
With `CCCNC(=O)NS(=O)(=O)c1ccc(Cl)cc1` the Potency was “inactive”.
With `O=c1cc[nH]c(=S)[nH]1` the Potency was “inactive”.
In the case of `NC(=O)c1ccccc1O`, the Potency is reported as “inactive”.
For `Cn1cc[nH]c1=S`, the Potency was “inactive”.
With `Cn1c(=O)c2[nH]cnc2n(C)c1=O` the Potency was “inactive”.
With `Cc1cc(=O)[nH]c(=S)[nH]1` the Potency was “inactive”.
In the case of `COc1ccc2[nH]cc(CCNC(C)=O)c2c1`, the Potency is reported as “inactive”.
In the case of `CC(C)[C@@H]1CC[C@@H](C)C[C@H]1O`, the Potency is reported as “inactive”.
In the case of `Nc1ccn([C@H]2CC[C@@H](CO)O2)c(=O)n1`, the Potency is reported as “inactive”.
In the case of `CC(=O)OCC(COC(C)=O)OC(C)=O`, the Potency is reported as “inactive”.
For `O=C(O)c1cc(N=Nc2ccc(S(=O)(=O)Nc3ccccn3)cc2)ccc1O`, the Potency was 21.8 µM (active) and 24.3 µM (active).
For `O=C1NC(=O)c2ccccc21`, the Potency was “inactive”.
With `Cc1ccc(S(=O)(=O)NC(=O)NN2CCCCCC2)cc1` the Potency was “inactive”.
In the case of `O=C(O)c1cccc([N+](=O)[O-])c1`, the Potency is reported as “inactive”.
In the case of `CC(=O)NS(=O)(=O)c1ccc(N)cc1`, the Potency is reported as “inactive”.
With `O=C(O)c1cccnc1` the Potency was “inactive”.
In the case of `CC(O)CO` (stereo unspecified), the Potency is reported as “inactive”.
In the case of `CCCC(O)C(CC)CO` (stereo unspecified), the Potency is reported as “inactive”.
In the case of `O=C(O)/C=C\C(=O)O`, the Potency is reported as “inactive”.
With `CC(=O)Nc1nnc(S(N)(=O)=O)s1` the Potency was “inactive”.

Test: qHTS assay to identify small molecule antagonists of the sonic hedgehog signaling (Shh) pathway - cell viability counter screen (AID 1259367); also: nearly all actives have a fitted effect of over 55% in size; also: potency is read from the fitted curve at half-maximal effect
Settings: NIH/3T3 Gli1-Luc viability, CellTiter-Fluor, 24 h; series mostly up to 92.4 µM; viability change, negative = cytotoxic: at the top concentration
Procedure, shortened: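 Viability was read by CellTiter-Fluor fluorescence in the same wells, reagent added 23 hr into compound treatment and incubated 1 hr at 37C. The 3T3 Gli1-Luc reporter cells (2,000/well) received conditioned medium after compound and ran 24 hr.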
With `O=C(O)C(=O)O` the Potency was “inactive”.
With `c1ccc2[nH]ccc2c1` the Potency was “inactive”.
With `COc1c2occc2cc2ccc(=O)oc12` the Potency was “inactive”.
With `CCC1(c2ccccc2)C(=O)NCNC1=O` the Potency was “inactive”.
For `CCCNC(=O)NS(=O)(=O)c1ccc(Cl)cc1`, the Potency was “inactive”.
For `O=c1cc[nH]c(=S)[nH]1`, the Potency was “inactive”.
For `NC(=O)c1ccccc1O`, the Potency was “inactive”.
In the case of `Cn1cc[nH]c1=S`, the Potency is reported as “inactive”.
In the case of `Cn1c(=O)c2[nH]cnc2n(C)c1=O`, the Potency is reported as “inactive”.
In the case of `CC(C)[C@@H]1CC[C@@H](C)C[C@H]1O`, the Potency is reported as “inactive”.
For `O=C(O)c1cc(N=Nc2ccc(S(=O)(=O)Nc3ccccn3)cc2)ccc1O`, the Potency was 21.8 µM (active) and 27.3 µM (active).
For `O=C1NC(=O)c2ccccc21`, the Potency was “inactive”.
In the case of `O=C(C1CCCCC1)N1CC(=O)N2CCc3ccccc3C2C1` (stereo unspecified), the “viability change, negative = cytotoxic” value is reported as -19.8% [at 42.5 µM] (inactive).
For `Cc1ccc(S(=O)(=O)NC(=O)NN2CCCCCC2)cc1`, the Potency was “inactive”.
With `O=C(O)c1cccnc1` the Potency was “inactive”.
With `CCCC(O)C(CC)CO` (stereo unspecified) the Potency was “inactive”.
With `O=C(O)/C=C\C(=O)O` the Potency was “inactive”.
In the case of `CC(=O)Nc1nnc(S(N)(=O)=O)s1`, the Potency is reported as “inactive”.

Test: qHTS assay to identify small molecule agonists of the sonic hedgehog signaling (Shh) pathway (AID 1259368; calls by dose curve;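 also: NIH/3T3-derived 3T3Gli1-Luc cells carrying a stable Gli1-driven firefly luciferase reporter; nearly all actives have a fitted effect of over 15% in size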)
Settings: NIH/3T3 Gli1-Luc reporter, luciferase, 24 h, stronger effect = higher value; series mostly up to 92.4 µM; activity change: at the top concentration
Procedure, shortened: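 Stable NIH/3T3 Gli1-Luc reporter clone; 24 hr cpd exposure after a 4 hr settling period; luminescence endpoint.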
In the case of `O=C(O)CCC(=O)O`, the outcome is reported as “inactive”.
In the case of `Oc1ccc(/C=C/c2cc(O)cc(O)c2)cc1`, the outcome is reported as “inactive”.
With `Cc1ccc(C)c(OCCCC(C)(C)C(=O)O)c1` the outcome was “inactive”.
With `O=C(O)c1[nH]n(-c2ccc(S(=O)(=O)O)cc2)c(=O)c1N=Nc1ccc(S(=O)(=O)O)cc1` the outcome was “inactive”.
In the case of `CC(O)CN(CCN(CC(C)O)CC(C)O)CC(C)O` (stereo unspecified), the outcome is reported as “inactive”.
In the case of `CCCCCCCCCCCCCCCC(=O)O`, the outcome is reported as “inactive”.
For `O=C(O)C(=O)O`, the outcome was “inactive”.
With `NC(=O)c1cnccn1` the outcome was “inactive”.
In the case of `Cc1ccccc1C(OCCN(C)C)c1ccccc1` (stereo unspecified), the outcome is reported as “inactive”.
With `c1ccc2[nH]ccc2c1` the outcome was “inactive”.
For `CC(C)(Oc1ccc(C2CC2(Cl)Cl)cc1)C(=O)O` (stereo unspecified), the outcome was “inactive”.
With `CCCC(CCC)C(=O)O` the outcome was “inactive”.
With `O=C(O)CS` the outcome was “inactive”.
With `COc1c2occc2cc2ccc(=O)oc12` the outcome was “inactive”.
With `O=c1ccc2ccccc2o1` the outcome was “inactive”.
With `CCC1(c2ccccc2)C(=O)NCNC1=O` the outcome was “inactive”.
For `CCCNC(=O)NS(=O)(=O)c1ccc(Cl)cc1`, the outcome was “inactive”.
With `O=c1cc[nH]c(=S)[nH]1` the outcome was “inactive”.
With `NC(=O)c1ccccc1O` the outcome was “inactive”.
With `Cn1cc[nH]c1=S` the outcome was “inactive”.
With `Cn1c(=O)c2[nH]cnc2n(C)c1=O` the outcome was “inactive”.
With `Cc1cc(=O)[nH]c(=S)[nH]1` the outcome was “inactive”.
For `COc1ccc2[nH]cc(CCNC(C)=O)c2c1`, the outcome was “inactive”.
In the case of `CC(C)[C@@H]1CC[C@@H](C)C[C@H]1O`, the outcome is reported as “inactive”.
For `Nc1ccn([C@H]2CC[C@@H](CO)O2)c(=O)n1`, the outcome was “inactive”.
With `CC(=O)OCC(COC(C)=O)OC(C)=O` the outcome was “inactive”.
With `O=C(O)c1cc(N=Nc2ccc(S(=O)(=O)Nc3ccccn3)cc2)ccc1O` the outcome was “inactive”.
For `O=C1NC(=O)c2ccccc21`, the outcome was “inactive”.
For `O=C(C1CCCCC1)N1CC(=O)N2CCc3ccccc3C2C1` (stereo unspecified), the outcome was “inactive”.
In the case of `Cc1ccc(S(=O)(=O)NC(=O)NN2CCCCCC2)cc1`, the outcome is reported as “inactive”.
With `O=C(O)c1cccc([N+](=O)[O-])c1` the outcome was “inactive”.
For `CC(=O)NS(=O)(=O)c1ccc(N)cc1`, the outcome was “inactive”.
With `O=C(O)c1cccnc1` the outcome was “inactive”.
For `CC(O)CO` (stereo unspecified), the outcome was “inactive”.
For `CCCC(O)C(CC)CO` (stereo unspecified), the outcome was “inactive”.
For `O=C(O)/C=C\C(=O)O`, the outcome was “inactive”.
In the case of `CC(=O)Nc1nnc(S(N)(=O)=O)s1`, the outcome is reported as “inactive”.
